Test results as given in PubChem BioAssay AID488975 (Johns Hopkins Ion Channel Center, 2010).
Out of some 310,000 compounds screened, about 2,600 (0.84%) were called active.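 Rule for the calls: active = B-score over 3 SD under the library average, and starting fluorescence ratio not unusually high; inactive = the rest.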 What follows is part of a selection rich in actives, with near analogues and random picks from the rest.

Molecular target: High affinity choline transporter 1 (Homo sapiens) (UniProt Q9GZV3)
Sequence (Q9GZV3 whole entry, looked up): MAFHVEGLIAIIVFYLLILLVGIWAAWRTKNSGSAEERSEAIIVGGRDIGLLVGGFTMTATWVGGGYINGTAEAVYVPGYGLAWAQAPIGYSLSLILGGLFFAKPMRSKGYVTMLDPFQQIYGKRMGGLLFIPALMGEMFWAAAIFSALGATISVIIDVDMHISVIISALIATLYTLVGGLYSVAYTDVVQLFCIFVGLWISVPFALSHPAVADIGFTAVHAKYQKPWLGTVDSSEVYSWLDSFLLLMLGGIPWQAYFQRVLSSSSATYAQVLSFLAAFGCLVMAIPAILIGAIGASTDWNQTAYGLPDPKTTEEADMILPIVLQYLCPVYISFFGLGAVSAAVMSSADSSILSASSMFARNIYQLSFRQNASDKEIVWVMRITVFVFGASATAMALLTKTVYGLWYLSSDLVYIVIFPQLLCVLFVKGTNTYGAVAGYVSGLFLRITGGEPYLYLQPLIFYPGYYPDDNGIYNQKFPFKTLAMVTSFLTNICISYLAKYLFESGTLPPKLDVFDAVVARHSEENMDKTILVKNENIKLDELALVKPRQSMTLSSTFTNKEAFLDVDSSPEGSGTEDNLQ
Assay: inhibitors of human choline transporter CHT (AID 488975);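 for B-score: choline stimulus applied at its EC90 after an EC20 pre-addition; B-score computed on integrated fluorescence ratio after choline addition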
Settings: CHT-expressing cells, membrane potential dye, choline response, at 10 µM; active compounds read low

Row | Compound | B-score
1 | Nc1c(C(=O)Nc2ccc3c(c2)OCCO3)nnn1Cc1ccccc1 | inactive
2 | CCOCCn1[nH]c2ccccc2c1=O | inactive
3 | CC(Sc1nn(-c2ccc(Cl)cc2)c(=S)s1)C(=O)NCC1CCCO1 (centres undefined) | inactive
4 | CC1CN(C(=O)c2cc(COc3c(F)cccc3F)on2)CCN1C (centres undefined) | inactive
5 | Cc1ccc(NC(=O)C2CC(=O)N(c3ccc4c(c3)OCCO4)C2)cc1S(=O)(=O)N1CCCCCC1 (centres undefined) | inactive
6 | O=C(NNC(=O)c1cc(-c2ccccc2Cl)nc2ccccc12)c1csc(N2CCOCC2)n1 | inactive
7 | CC(C)(C)c1ccc(C(=O)CSc2ncn[nH]2)cc1 | -5 (active)
8 | O=C(CCCCCN1C(=O)c2cccc3cccc(c23)C1=O)NCc1ccco1 | inactive
9 | CNC(=O)/C(=C\C=C\c1ccccc1)NC(=O)c1ccc([N+](=O)[O-])cc1 | inactive
10 | Oc1c(Cl)cc(Cl)c(Cl)c1Cc1c(O)c(Cl)cc(Cl)c1Cl | -6.87 (active)
11 | O=C(C1CCN(S(=O)(=O)c2ccc(Br)s2)CC1)N1CCN(C2CCCCC2)CC1 | inactive
12 | CCOc1cc(C(=O)Nc2ccc(S(=O)(=O)Nc3cnc4ccccc4n3)cc2)cc(OCC)c1OCC | inactive
13 | O=C(COc1ccccc1Cl)Nc1ccccc1C(=O)NC1CC1 | inactive
14 | COc1ccccc1C(=O)NNC(=O)CCN1C(=O)/C(=C\c2ccccc2)SC1=S | inactive
15 | O=C(CCN1CCN(C/C=C/c2ccccc2)CC1)Nc1cccc(F)c1 | inactive
16 | C=CCNC(=O)C1CC2c3ccccc3C1c1ccccc12 (centres undefined) | inactive
17 | CN(C)Cc1c(C(=O)N/N=C/c2ccccc2OCc2ccc(F)cc2)nnn1-c1nonc1N | inactive
18 | C=CCNc1cnn(-c2ccc(C)cc2)c(=O)c1Cl | inactive
19 | O=C(NCCCc1ccccc1)C(=O)c1c[nH]c2ccccc12 | inactive
20 | O=C(NCc1ccco1)/C(=C/c1ccco1)NC(=O)c1ccccc1 | inactive
21 | Nc1nnc(SCn2nnc3ccccc3c2=O)s1 | inactive
22 | CC1(C)S[C@@H]2[C@H](NC(=O)COc3ccccc3)C(=O)N2C1C(=O)OCc1ccccc1 (some centres undefined) | inactive
23 | O=C(OCCOCn1cc(Br)c(=O)[nH]c1=O)c1ccccc1 | inactive
24 | CCN1C(=O)[C@@H]2[C@@H](c3ccc(-c4ccccc4)cc3)N3CCCC[C@@]3(C(=O)OC)[C@@H]2C1=O | inactive
25 | Cc1ccc(S(=O)(=O)CC(=O)Nc2c(C)n(C)n(-c3ccccc3)c2=O)cc1 | inactive
26 | CN(CC(=O)NCc1ccc(Cl)cc1)S(=O)(=O)c1cccs1 | inactive

Row | Compound | B-score
27 | CC(C)n1c(=S)[nH]c2cc(C(F)(F)F)ccc21 | -8.94 (active)
28 | Cc1ccc(C(=O)NNC(=O)c2ccncc2)cc1S(=O)(=O)N1CCCCC1 | inactive
29 | CC1C(=O)N2CCCc3cc(S(=O)(=O)NCc4ccc(F)cc4)cc1c32 (centres undefined) | inactive
30 | CN(Cc1ccccc1)CC(O)COc1ccc(CNCc2cc3ccccc3s2)cc1 (centres undefined) | -5.57 (active)
31 | CCC(Oc1ccccc1C)C(=O)Nc1ccc(S(=O)(=O)Nc2cc(C)on2)cc1 (centres undefined) | -6.05 (active)
32 | Cc1cc(NC(=O)C(C)SCC(=O)Nc2ccccc2N2CCCCC2)no1 (centres undefined) | inactive
33 | Cc1cc(C)c(-c2c(O)c3ccccc3n(C)c2=O)c(C)c1 | inactive
34 | Cc1sc2ncnc(N3CCC(C(=O)Nc4nc5ccc(Cl)cc5s4)CC3)c2c1C | inactive
35 | O=[N+]([O-])c1ccccc1Nc1ccc(O)cc1 | -5.48 (active)
36 | CC(OC(=O)CCCOc1ccccc1)C(=O)Nc1ccc(Cl)cn1 (centres undefined) | inactive
37 | COc1ccc(C(=O)C2CCCN(C(=O)c3ccc(OC)o3)C2)c(C)c1 (centres undefined) | inactive
38 | CCOC(=O)N1CCN(C(=O)c2ccccc2SCC(=O)NCC2CCCCC2)CC1 | inactive
39 | COc1ccc(NC(=O)CN(C)C(=O)c2cccc(S(=O)(=O)N3CCN(c4ccccc4)CC3)c2)cc1 | inactive
40 | COc1ccc(CNC(=O)c2ccc3oc(C(C)C)nc3c2)cc1 | inactive
41 | O=S(=O)(c1ccccc1)N1CCC(c2ccccc2)CC1 | inactive
42 | Cc1ccc(C(=O)Nc2ccc3c(c2)OCO3)cc1S(=O)(=O)N1CCCCC1 | inactive
43 | COc1ccc(-c2ccc3nnc(SCC(=O)Nc4ccc(NC(C)=O)cc4)n3n2)cc1 | inactive
44 | COc1ccc(N(C)S(=O)(=O)c2ccc3c(c2)CC(C)N3C(=O)C2CC2)c(OC)c1 (centres undefined) | inactive
45 | Cc1nc2c(c(C)nn2-c2ccccc2)c(C)c1C | inactive
46 | CC(C)OC(=O)Cn1nc(C(F)(F)F)c2c1CCCC2 | inactive
47 | Cc1cc(OCC(=O)N(C)c2c(N)n(Cc3ccccc3)c(=O)[nH]c2=O)c(C(C)C)cc1Cl | inactive
48 | CCc1nccn1S(=O)(=O)c1cccc([N+](=O)[O-])c1 | inactive
49 | CCCCCCc1ccc(O)cc1O | -6.74 (active)
50 | CC(=N\NC(=O)c1cc(Br)ccc1O)/C(=N/O)C(=O)Nc1ccccc1 | inactive
51 | CCOC(=O)c1cnc2nc(SCc3ccccc3Cl)[nH]n2c1=O | inactive
52 | N#CCCN(CCC#N)c1nnc(-c2ccccc2)s1 | inactive

Row | Compound | B-score
53 | CC(C)n1c(=O)[nH]c2cc(C(=O)Nc3ccccc3)ccc21 | inactive
54 | COc1ccc(/C=C2\SC(=S)N(CCCC(=O)NC3CCCC3)C2=O)cc1OC | inactive
55 | O=C(CN1CCOCC1)Nc1cccc([N+](=O)[O-])c1 | inactive
56 | O=C(CCCN1C(=O)CSc2ncccc21)N1CCN(c2cccc(C(F)(F)F)c2)CC1 | -9.61 (active)
57 | CC1CCC(CN2CCN=C2N(C)C)CC1 (centres undefined) | inactive
58 | Cc1ccc(C(=O)NCCN2CCOCC2)cc1C | inactive
59 | Cc1cc(C)n(-c2nc(SCC(=O)N3CCCC3)c3c4c(sc3n2)CCCC4)n1 | inactive
60 | O=C(CC1SC(N2CCCC2)=NC1=O)Nc1ccc(C(=O)NCCc2ccc(F)cc2)cc1 (centres undefined) | inactive
61 | Cc1ccc(S(=O)(=O)N2CCCCC2)cc1C(=O)N(C)CC(=O)Nc1cccc(F)c1 | inactive
62 | CC(C)(C)S(=O)(=O)c1ccccc1-c1noc(-c2ccccc2)c1C(N)=O | inactive
63 | [O-][n+]1ccc(OCc2ccccc2)cc1 | inactive
64 | Cc1nc2ccccc2c(=O)n1-c1ccc(NS(=O)(=O)c2ccc(F)cc2F)cc1 | inactive
65 | O=C(Oc1ccc(-c2nnco2)cc1)c1ccc(F)c(S(=O)(=O)N2CCOCC2)c1 | inactive
66 | O=S(=O)(Cc1cc(Cl)nc(-c2cccnc2)n1)c1ccccc1 | -6.86 (active)
67 | CCOc1ccccc1N1CN(Cc2ccccc2)CNC1=S | inactive
68 | COc1ccccc1NC(=O)Nc1nc(CC(=O)Nc2ccccc2F)cs1 | inactive
69 | CN1CCCN(S(=O)(=O)c2ccc3c(c2)OCCO3)CC1 | inactive
70 | CCCCn1c(SCC(=O)NCC2CCCO2)nc2ccc(N3CCOCC3)cc2c1=O (centres undefined) | -5.48 (active)
71 | COc1ccc(NC(=O)c2ccccc2[N+](=O)[O-])cc1OC | inactive
72 | Nc1c(-c2ccccc2)nnn1Cc1ccccc1 | inactive
73 | O=C(NC1C2CC3CC(C2)CC1C3)c1ccc(N2CCNCC2)c([N+](=O)[O-])c1 (centres undefined) | -5.53 (active)
74 | O=c1c2ccccc2nnn1CSc1nc2sc3c(c2c(=O)n1CC1CCCO1)CCC3 (centres undefined) | -11.3 (active)
75 | Cc1ccc(C(=O)NC2CCCC(C)C2C)cc1S(=O)(=O)N1CCCCC1 (centres undefined) | -9.32 (active)
76 | Cc1ccc(SC(CC(=O)c2ccc(C(C)(C)C)cc2)C(=O)O)cc1 (centres undefined) | -8.41 (active)
77 | COc1ccc(/C=C2\SC(=O)N(CCC(=O)NC3CCS(=O)(=O)C3)C2=O)cc1 (centres undefined) | inactive
78 | COc1ccc(N2C(=O)C(Cc3ccccc3)NC2=S)cc1 (centres undefined) | inactive

Row | Compound | B-score
79 | Cc1ccn2c(=O)c(NC(=O)c3cccc4ccccc34)c(C)nc2c1 | inactive
80 | CCCC[C@@H]1CN=C(N)N1CCc1cccc(F)c1 | inactive
81 | O=C(NCCc1ccco1)C(=O)NCCC1CCCCN1S(=O)(=O)c1ccccc1 (centres undefined) | inactive
82 | CC1CCC(NC(=O)c2ccc(N3CCCC3=O)cc2)CC1 (centres undefined) | inactive
83 | C=CCn1c(SCc2ccc(C(=O)NCCO)cc2)nc2ccccc2c1=O | -5.96 (active)
84 | CCC(C(=O)N1CCOCC1)n1c(C(=O)OC)cc2occc21 (centres undefined) | -6.51 (active)
85 | CCOC(=O)NC(=O)/C(C#N)=C\c1ccccc1 | inactive
86 | CCOC(=O)C(C)N(c1ccccc1Cl)S(C)(=O)=O (centres undefined) | inactive
87 | COc1ccc(S(=O)(=O)N2CCCCC2)cc1NC(=O)C1CC(=O)N(c2ccc3c(c2)OCCO3)C1 (centres undefined) | inactive
88 | O=C(O)c1ccc(/C=N/NC(=O)c2ccc(Br)cc2)cc1 | inactive
89 | COCCCNC(=O)CN1C(=O)CSc2ccc(S(=O)(=O)N3CCOCC3)cc21 | inactive
90 | CCOC(=O)N1CCN(C(=O)c2ccc(CN(c3ccc(C)c(C)c3)S(C)(=O)=O)cc2)CC1 | -6.25 (active)
91 | O=C(Cc1ccc(S(=O)(=O)N2CCOCC2)s1)N1CCN(c2ccc(C(F)(F)F)cc2[N+](=O)[O-])CC1 | inactive
92 | C/C(=N\NC(=O)c1cccc(N2CCCC2=O)c1)c1ccc(N)cc1 | inactive
93 | CCc1cc2c(N3CCN(c4nnc(CC)s4)CC3)ncnc2s1 | -7.24 (active)
94 | C=CCOc1ccc(/C=C/C(=O)OCC(=O)NC(C)c2ccc(F)cc2)cc1 (centres undefined) | inactive
95 | O=C(O)c1ccccc1C(=O)Nc1ccccc1[N+](=O)[O-] | inactive
96 | COc1ccc(OCCCC(=O)Oc2ccc(OC)cc2)cc1 | inactive
97 | CCCCN(C(=O)CCNC(=O)NC12CC3CC(CC(C3)C1)C2)c1c(N)n(CCCC)c(=O)[nH]c1=O | inactive
98 | Cc1cccc(N(Cc2ccccc2)C(=O)c2cc(S(=O)(=O)N3CCOCC3)ccc2F)c1 | inactive
99 | CCOC(=O)C1CCN(c2ncnc3c2oc2ccc(Br)cc23)CC1 | inactive
100 | Cc1ccc(S(=O)(=O)N2CCOCC2)cc1C(=O)Nc1ccccc1N1CCCC1 | inactive
101 | CN1C(C(=O)NCc2ccco2)CC2Cn3c(nc4ccccc43)C21 (centres undefined) | inactive
102 | CN1CCN(S(=O)(=O)c2cccc(C(=O)O)c2)CC1 | inactive
103 | O=C(Nc1ccccc1C(=O)NCCCn1ccnc1)c1ccc(Cl)cc1Cl | -5.25 (active)
104 | COc1ccccc1C(=O)Nc1ccccc1C(=O)Nc1ccccc1 | inactive
